Test results taken from PubChem BioAssay (EPA / NIEHS).
Results filed as inconclusive are left out. Active and inactive are the calls of the source. Rule for the calls, unless noted: active = hit-call score of the fitted dose curve at least 0.9, where 1 is the maximum; inactive = score below 0.9.

Legend:
[1] = CCTE_Shafer_MEA_acute_burst_percentage_mean: CCTE's Neural Acute Assay for Percentage of Spikes in a Burst, Shafer Lab (AID 2284017);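 for AC50: curve fitted for loss of signal so potency reflects decreased burst percentage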
Outline: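 Rat cortical cultures, DIV 13/15, 37 C. Spikes detected at 8x rms noise (300-5000 Hz band-pass). Burst spikes/total spikes averaged across electrodes per well; % change post- vs pre-treatment (40 min each), loss-of-signal fit vs DMSO.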

[2] = CCTE_Shafer_MEA_acute_burst_percentage_std: CCTE's Neural Acute Assay for Standard Deviation of Burst Percentage, Shafer Lab (AID 2284018);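 note: fitted in the negative direction so actives lower burst percentage SD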
Outline: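 Primary rat cortical neurons on 16-electrode MEA wells were recorded 40 min at baseline (DIV 13 or 15), then 40 min after compound (0.03-40 uM), at 37 C. Well value is SD across electrodes of spikes-in-bursts/total spikes; endpoint is percent change, DMSO-referenced.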

[3] = CCTE_Shafer_MEA_acute_per_network_burst_spike_number_mean: CCTE's Neural Acute Assay for Average Number of Spikes in a Network Burst, Shafer Lab (AID 2284019);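 for AC50: curve fitted for loss of signal so actives reduce spikes per network burst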
Outline: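 Acute exposure of rat primary cortical networks (DIV 13/15) on MEAs; adaptive spike detection at 8x rms noise, 37 C. Percent change in spikes per network burst after 40 min with compound (0.03-40 uM), negative direction vs DMSO.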

[4] = CCTE_Shafer_MEA_acute_per_network_burst_spike_number_std: CCTE's Neural Acute Assay for Standard Deviation of Number of Spikes in a Network Burst, Shafer Lab (AID 2284020);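 note: fitted for decrease in spike-number SD versus DMSO so actives lower it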
Outline: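 Acute MEA exposure, rat cortical neurons, 0.03-40 uM. Per-well % change versus own baseline; DMSO as negative control.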

[5] = CCTE_Shafer_MEA_acute_per_network_burst_electrodes_number_mean: CCTE's Neural Acute Assay for Mean Number of Electrodes in a Network Burst, Shafer Lab (AID 2284021);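 note: curves fitted for decreases only so hits reduce electrodes per burst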
Outline: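 Cultures of rat cortex neurons were exposed on DIV 13 or 15 to compounds at 0.03-40 uM in at least three wells each. Activity over 40 min before and 40 min after exposure at 37 C gave the percent change in electrodes per network burst.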

[6] = CCTE_Shafer_MEA_acute_network_burst_percentage: CCTE's Neural Acute Assay for Percentage of Network Bursts, Shafer Lab (AID 2284022);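 note: curves fitted for loss so actives lower network burst percentage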
Outline: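 Cortical neurons from rat were grown over microelectrode arrays and used on day 13 or 15 in vitro. Wells with at least 10 active electrodes received test chemical at 0.03-40 uM. Activity during 40 min of exposure was compared with the preceding 40-min baseline.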

[7] = CCTE_Shafer_MEA_acute_cross_correlation_area: CCTE's Neural Acute Assay for Area of Cross Correlation, Shafer Lab (AID 2284024);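 note: area under pooled inter-electrode spike cross-correlation near zero lag as percent change from own baseline; curves fitted for loss of cross-correlation area so actives lower synchrony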
Outline: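 Acute exposure of mature rat cortical networks (day 13 or 15 post-plating) to 0.03-40 uM compound. Spontaneous spiking on MEA, 40 min pre- and post-dose at 37 C.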

[8] = CCTE_Shafer_MEA_acute_cross_correlation_HWHM: CCTE's Neural Acute Assay for Cross Correlation at Half Width at Half Maximum, Shafer Lab (AID 2284026);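 note: percent change per well from pre-dose baseline in spike cross-correlogram half width; hits are a decrease in cross-correlogram half width relative to DMSO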
Outline: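 Primary cortex (rat), MEA, DIV 13/15; compound 0.03-40 uM; 40 min pre + 40 min post at 37 C; spike threshold 8x rms; wells need ≥10 active electrodes; endpoint = % change in cross-correlogram HWHM vs baseline, DMSO negative control.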

[9] = CCTE_Shafer_MEA_acute_synchrony_index: CCTE's Neural Acute Assay for Synchrony, Shafer Lab (AID 2284027);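 note: network synchrony index of spontaneous spiking in primary rat cortical neurons on MEAs; fitted for loss of signal so actives lower synchrony relative to DMSO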
Outline: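 The synchrony index is taken as percent change per well between a 40 min baseline and a 40 min recording with compound (0.03–40 uM), at 37C. Rat cortical cultures on multiwell MEAs at DIV 13 or 15, spike threshold 8× rms noise.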

[10] = molecular target: Estrogen receptor (Homo sapiens) (UniProt P03372); experiment: CCTE_Deisenroth_AIME_384WELL_LUC_Active: CCTE's 384-well Estrogen Receptor Transactivation Assay with AIME metabolic competence (ERTA luciferase; metabolism positive), Deisenroth Lab (AID 2284030; active = hit-call score of the fitted dose curve at least 0.9, where 1 is the maximum)
Chain of Estrogen receptor (Homo sapiens) (P03372 whole entry, looked up): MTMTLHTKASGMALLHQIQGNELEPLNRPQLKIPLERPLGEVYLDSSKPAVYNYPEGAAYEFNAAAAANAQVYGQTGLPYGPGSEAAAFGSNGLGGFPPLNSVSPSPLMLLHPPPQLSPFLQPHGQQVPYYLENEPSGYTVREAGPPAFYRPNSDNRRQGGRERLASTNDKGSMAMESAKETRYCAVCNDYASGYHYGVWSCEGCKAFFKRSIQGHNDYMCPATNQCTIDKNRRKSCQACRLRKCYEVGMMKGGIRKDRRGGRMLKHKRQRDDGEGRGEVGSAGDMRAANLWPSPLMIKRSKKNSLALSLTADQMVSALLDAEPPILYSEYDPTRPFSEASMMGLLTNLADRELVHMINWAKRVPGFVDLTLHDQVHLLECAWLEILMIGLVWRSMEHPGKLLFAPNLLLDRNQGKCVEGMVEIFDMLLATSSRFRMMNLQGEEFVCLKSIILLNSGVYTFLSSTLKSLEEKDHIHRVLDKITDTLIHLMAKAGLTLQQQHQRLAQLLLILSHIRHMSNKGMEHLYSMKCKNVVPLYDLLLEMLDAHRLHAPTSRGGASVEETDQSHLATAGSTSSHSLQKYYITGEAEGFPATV
Outline: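 In this metabolism-positive format, a 2-hour exposure to alginate-immobilized rat S9 precedes a 24 hour luciferase transactivation readout in VM7Luc4E2 cells. Dosing spans 10 concentrations from 0.002 to 200 uM.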

Measured: AC50

CC(C)[C@@H](Nc1ccc(C(F)(F)F)cc1Cl)C(=O)OC(C#N)c1cccc(Oc2ccccc2)c1 (some centres not stated)
active: [1] 620 nM | [2] 1280 nM | [3] 415 nM | [4] 289 nM | [5] 310 nM | [6] 564 nM | [7] 534 nM | [9] 403 nM
inactive: [8]

CCOc1ccc(N)cc1
inactive: [10]

Clc1cccc(Cl)c1Cl
not listed: [10]
inactive: all other assays above

Oc1cc(Cl)c(Cl)cc1Cl
active: [1] 36500 nM | [2] 32600 nM | [8] 30200 nM | [9] 30500 nM
not listed: [10]
inactive: all other assays above

CC1(C)[C@H](C(=O)O[C@H](C#N)c2cccc(Oc3ccccc3)c2)[C@@H]1/C=C(\Cl)C(F)(F)F
inactive: [2]
active: [1] 841 nM | [3] 553 nM | [4] 427 nM | [5] 818 nM | [6] 551 nM | [7] 35.9 nM | [8] 23700 nM | [9] 450 nM

OCCCCO
not listed: [10]
inactive: all other assays above

CCN(CCO)CCO
inactive: [10]

Cc1cc(C(F)(C(F)(F)F)C(F)(F)F)ccc1NC(=O)c1cccc(I)c1C(=O)NC(C)(C)CS(C)(=O)=O
active: [1] 5380 nM | [3] 5870 nM | [8] 4610 nM | [9] 5740 nM
not listed: [10]
inactive: all other assays above

Cc1ccccc1OP(=O)(Oc1ccccc1C)Oc1ccccc1C
active: [1] 26300 nM | [2] 24200 nM | [8] 23100 nM | [9] 28100 nM
not listed: [10]
inactive: all other assays above

N#CCC#N
inactive: [10]

CNC(=O)O/N=C/C(C)(C)S(C)(=O)=O
inactive: [10]

O=C(O)COc1ccc(Cl)cc1
inactive: [10]

N#Cc1cccnc1
inactive: all assays above

CC(C)(C)c1ccccc1O
active: [1] 20000 nM | [2] 31800 nM | [8] 20000 nM | [9] 20000 nM
not listed: [10]
inactive: all other assays above

Oc1ccc(Cc2ccc(O)cc2)cc1
active: [7] 1.64 nM
not listed: [10]
inactive: all other assays above

CCCCOC(=O)COC(=O)c1ccccc1C(=O)OCCCC
active: [7] 11.5 nM
not listed: [10]
inactive: all other assays above

CN(C)C(=S)S
not listed: [10]
inactive: all other assays above

O=C(Cc1ccccc1)OCCc1ccccc1
not listed: [10]
inactive: all other assays above

CCCCCCCCCCCCc1cccc(S(=O)(=O)O)c1
not listed: [10]
inactive: all other assays above

CS(=O)(=O)c1ccc(C(=O)C2C(=O)CCCC2=O)c(Cl)c1COCC(F)(F)F
not listed: [10]
inactive: all other assays above

Cc1cc(Cl)ccc1OC(C)C(=O)O (configuration not stated)
inactive: [10]
